Assay results as given in PubChem BioAssay (NCATS).
Results filed as inconclusive are left out. A call without a number means that no potency is given here. Unmarked numbers belong to inactive results. Activity calls are given as the source filed them. Calls follow the shape of the dose curve; as a rule, active = well fitted inhibition curve with a large enough effect; inconclusive = small, poorly fitted or top-dose-only effect; inactive = flat fitted curve, though single readings scatter.

Molecular target: Phospholipid hydroperoxide glutathione peroxidase GPX4 (Homo sapiens) (UniProt P36969)
Experiment: Primary qHTS Assay for Inhibitors of Recombinant Selenoprotein Glutathione Peroxidase 4 (GPX4) (AID 1845192); also: nearly all actives have a fitted effect of over 65% in size
Conditions: recombinant GPX4, GR-coupled NADPH fluorescence, 15 min; series mostly up to 50 µM
Text: Assay Provider: Elias S.J. Arner MD PhD.
Department of Medical Biochemistry and Biophysics
Karolinska Institutet, Solna, Stockholm, Sweden
Selenoprotein glutathione peroxidases (GPX), like the ubiquitously expressed GPX1 and the ferroptosis modulator GPX4, enact their antioxidant activities by reducing hydroperoxides using glutathione. […] GPX1 and GPX4 inhibitors have thus shown promise as anti-cancer agents. Existing inhibitors are often promiscuous, or modulate GPX activity only indirectly, so novel direct inhibitors identified through screening against GPX1 and GPX4 could be valuable. Here, we developed optimized glutathione reductase (GR)-coupled GPX assays for the biochemical high-throughput screen (HTS) of almost 12,000 compounds with known mechanisms of action. Initial hits were triaged using a GR counter-screen, assessed for isoform specificity using a separate GPX2 assay, and were assessed for general selenocysteine-targeting activity using a thioredoxin reductase (TXNRD1) assay. With this suite of assays, we identified novel GPX1/GPX2- and GPX4-specific inhibitors and can here present a validated pipeline for future discovery research for selenoprotein-targeting agents.
SEQUENCE No. (e.g., 1, 2, 3, etc.); […] (e.g., Cells, Incubation, Reagent, etc.); VALUE; DESCRIPTION.
1; Reagent 1; 3 uL; 333.33 nM GPx4 enzyme or no enzyme control in 1536-well, black, solid Greiner assay plate.
2; Compound; 25 nL; Kalypsis pin tool (Wako USA) equipped with a 1536-well pin head.
3; Incubation; 30 min; room temperature.
4; Reagent 2; 1 uL; 500 nM GR, 5 mM GSH, 2.5 mM NADPH solution
5; Reagent 3; 1 uL; 2.5 mM CHP in 50% EtOH.
6; Detection; Fluorescence; ViewLux microplate reader, excitation 340 nm and emission 450 nm.
7; Incubation; 15 min; room temperature.
8; Detection; Fluorescence; ViewLux microplate reader, excitation 340 nm and emission 450 nm.
NOTES (numbers refer to Sequence numbers above)
1. 3 µL of 333.33 nM GPX4 and 0.016% BSA in assay buffer (50 mM Tris-HCl, 2 mM EDTA (pH 7.5), 150 mM NaCl) was added to columns 3-48 of 1536-well plates using a BioRAPTR Flying Reagent Dispenser (Let's Go Robotics (LGR), Carlsbad, CA). A no-enzyme control (0.01% BSA in TES assay buffer) was added to columns 1-2.
2. 25 nL, library and DMSO controls were added to each well with a pin tool (Kalypsys).
3. The assay plates were incubated for 30 minutes at room temperature.
4. 1 µL of master mix (500 nM glutathione reductase (GR), 5 mM reduced glutathione (GSH), 2.5 mM NADPH in assay buffer) was added.
5. 1 µL of cumene hydroperoxide (CHP) ([2.5 mM] in 50% EtOH) was then added within 5 minutes to initiate the reaction. Final concentrations were: 200 nM GPX4, 1 mM GSH, 0.5 mM CHP, 0.5 mM NADPH, 100 nM GR, 0.01% BSA.
6. Initial fluorescence readout (t=0) at 340/450 nm was measured using a ViewLux multimodal detector (PerkinElmer, Waltham, MA).
8. Endpoint fluorescence readout (t=15) at 340/450 nm was measured 15 min after room temperature incubation.
Potency is read from the fitted curve at half-maximal effect.

Chain of Phospholipid hydroperoxide glutathione peroxidase GPX4 (Homo sapiens) (P36969 whole entry, looked up): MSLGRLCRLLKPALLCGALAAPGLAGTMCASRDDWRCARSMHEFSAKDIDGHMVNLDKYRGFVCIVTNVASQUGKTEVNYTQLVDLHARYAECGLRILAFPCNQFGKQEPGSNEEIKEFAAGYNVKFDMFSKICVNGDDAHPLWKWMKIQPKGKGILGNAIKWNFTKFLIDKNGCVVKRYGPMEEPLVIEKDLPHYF

| Compound | Potency | activity change, negative = inhibition |
| --- | --- | --- |
| CC(C)CN(C[C@@H](O)[C@H](Cc1ccccc1)NC(=O)O[C@H]1CCOC1)S(=O)(=O)c1ccc(N)cc1 | inactive |  |
| CN[C@H]1C(=O)N[C@@H]2Cc3ccc(cc3)Oc3cc4cc(c3O[C@@H]3O[C@H](C(=O)O)[C@@H](O)[C@H](O)[C@H]3NC(=O)CCCCCCCCC(C)C)Oc3ccc(cc3Cl)[C@@H](O)[C@@H]3NC(=O)[C@H](NC(=O)[C@@H]4NC(=O)[C@@H](NC2=O)c2cc(cc(O)c2Cl)Oc2cc1ccc2O)c1ccc(O)c(c1)-c1c(O[C@H]2O[C@H](CO)[C@@H](O)[C@H](O)[C@@H]2O)cc(O)cc1[C@@H](C(=O)NCCCN(C)C)NC3=O | inactive |  |
| CCC(=O)OCC(=O)[C@]1(OC(=O)CC)[C@H](C)C[C@H]2[C@H]3[C@H]([C@@H](O)C[C@@]21C)[C@@]1(C)C=CC(=O)C=C1C[C@H]3Cl | inactive |  |
| CC[C@@H]1CCN[C@H](C(=O)N[C@@H]([C@H]2O[C@H](SC)[C@H](O)[C@@H](O)[C@H]2O)[C@H](C)Cl)C1 | inactive |  |
| C#C[C@]1(O)CC[C@H]2[C@@H]3CCC4=CC(=O)CC[C@@H]4[C@H]3C(=C)C[C@@]21CC | inactive |  |
| CN(CC(O)CO)C(=O)c1c(I)c(NC(=O)C(CO)CO)c(I)c(C(=O)N(C)CC(O)CO)c1I (stereo not given) | inactive |  |
| CC(C)=CCCC(C)=CCCC(C)=CCCC=C(C)CCC=C(C)CCC=C(C)C | inactive |  |
| OCC1OC(c2ccc(Cl)c(Cc3ccc(OC4CCOC4)cc3)c2)C(O)C(O)C1O (stereo not given) | inactive |  |
| [2H]C([2H])([2H])C(O)(CCO[C@@H](C)[C@H]1CC[C@H]2/C(=C/C=C3\C[C@@H](O)C[C@H](O)C3=C)CCC[C@]12C)C([2H])([2H])[2H] | inactive |  |
| C/C(O)=C(\C#N)C(=O)Nc1ccc(C(F)(F)F)cc1 | inactive |  |
| CONC(=O)c1ccccc1Nc1cc(Nc2cc(C)nn2C(C)C)ncc1Cl | inactive |  |
| CN1C2CC[C@@H]1CC(OC(=O)[C@H](CO)c1ccccc1)C2 (stereo not given in full) | inactive |  |
| Cc1c(OCC(F)(F)F)ccnc1C[S@@](=O)c1nc2ccccc2[nH]1 | 10 µM (active) |  |
| CC(=O)OCC1=C(C(=O)O)N2C(=O)[C@@H](NC(=O)CC#N)[C@H]2SC1 | inactive |  |
| CC(O)C(CO)NC(=O)C1CSSCC(NC(=O)C(N)Cc2ccccc2)C(=O)NC(Cc2ccccc2)C(=O)NC(Cc2c[nH]c3ccccc23)C(=O)NC(CCCCN)C(=O)NC(C(C)O)C(=O)N1 (stereo not given) | 12.6 µM (active) |  |
| CN(CCCCCCN(C)C(=O)Oc1ccc[n+](C)c1)C(=O)Oc1ccc[n+](C)c1 | inactive |  |
| Cc1oc(-c2ccccc2)nc1CCOc1ccc(CC2C(=O)NOC2=O)cc1 (stereo not given) | 14.1 µM (active) |  |
| CCCCCCCCCCCCCCCCCC(=O)NCCCC[C@H](NC(=O)CC[C@@H](NC(=O)[C@H](C)NC(=O)[C@@H](C)O[C@H]1[C@H](O)[C@@H](CO)OC(O)[C@@H]1NC(C)=O)C(N)=O)C(=O)O (stereo not given in full) | inactive |  |
| CC1(C)S[C@@H]2[C@H](NC(=O)[C@H](NC(=O)N3CCNC3=O)c3ccccc3)C(=O)N2C1C(=O)O (stereo not given in full) | inactive |  |
| O=S(=O)(O)c1ccccc1 | inactive |  |

| Compound | Potency | activity change, negative = inhibition |
| --- | --- | --- |
| Cn1cc(OCC(O)CNC(C)(C)C)c2ccccc2c1=O (stereo not given) | inactive |  |
| CCC(CN)CC(C)CNCC(O)CNCC(CC)CC(CC)CN (stereo not given) | inactive |  |
| CCC1OC(=O)[C@H](C)C(=O)[C@H](C)[C@@H](OC2O[C@H](C)C[C@H](N(C)C)[C@H]2O)[C@](C)(OC)C[C@@H](C)C(=O)[C@@H](C)[C@@H]2N(CCCCn3cnc(-c4cccnc4)c3)C(=O)O[C@]12C (stereo not given in full) | inactive |  |
| CN1CC(O)c2cc(N=NC(=N)N)c(O)cc21 (stereo not given) | inactive |  |
| CNCC(=O)OCc1cccnc1N(C)C(=O)OC(C)[n+]1cnn(C[C@](O)(c2cc(F)ccc2F)[C@@H](C)c2nc(-c3ccc(C#N)cc3)cs2)c1 (stereo not given in full) | inactive |  |
| COc1cc(/C=C\C(=O)N2CCN(CC(=O)N3CCCC3)CC2)cc(OC)c1OC | inactive |  |
| CCN(CC)CCS(=O)(=O)[C@@H]1CCN2C(=O)c3coc(n3)CC(=O)C[C@H](O)/C=C(C)/C=C/CNC(=O)/C=C/[C@@H](C)[C@@H](C(C)C)OC(=O)[C@@H]12 | 6.31 µM (active) |  |
| CC1(C)C[C@H]1C(=O)N/C(=C\CCCCSC[C@@H](N)C(=O)O)C(=O)O | inactive |  |
| CCCCCCC(COC(=O)c1cccnc1)(COC(=O)c1cccnc1)COC(=O)c1cccnc1 | inactive |  |
| O=C(O)CCCN1CCC(O[C@@H](c2ccc(Cl)cc2)c2ccccn2)CC1 | inactive |  |
| CC(=O)c1cc2cccc(OCC(O)CNC(C)C)c2o1 (stereo not given) | inactive |  |
| C[Si](C)(C)O[Si](C)(C)O[Si](C)(C)C | inactive |  |
| O=[N+]([O-])c1ccc(/C=C/c2cccc(CO)n2)o1 | inactive |  |
| CCCN1C[C@H](C)[C@@H](O)[C@](C)(O)[C@@H](CC)OC(=O)[C@H](C)[C@@H](O[C@H]2C[C@@](C)(OC)[C@@H](O)[C@H](C)O2)C(C)[C@@H](O[C@@H]2O[C@H](C)C[C@H](N(C)C)[C@H]2O)[C@](C)(O)C[C@H]1C (stereo not given in full) | inactive |  |
| [2H]C([2H])([2H])C(CCC[C@@H](C)[C@H]1CC[C@H]2/C(=C/C=C3\C[C@@H](O)C[C@H](O)C3=C)CCC[C@]12C)C([2H])([2H])[2H] | 14.1 µM (active) |  |
| C[N+](C)(C)CCOP(=O)([O-])OP(=O)(O)OC[C@H]1OC(n2ccc(N)nc2=O)[C@H](O)[C@@H]1O (stereo not given in full) |  | 0.205% [at 0.409 µM] |
| Nc1nc(Cl)nc2c1ncn2C1CC(O)C(CO)O1 (stereo not given) | inactive |  |
| COc1ccc(CC(C)(C)NC[C@H](O)c2cc(O)cc3c2OCC(=O)N3)cc1 | inactive |  |
| Cc1ccc(S(=O)(=O)O)cc1 | inactive |  |
| COc1cc2c(c(OC)c1OC)-c1c(cc3c(c1OC)OCO3)C[C@H](C)[C@@](C)(O)C2 | inactive |  |
